Structures are written as SMILES. Hit rate of the full screen: of about 2,300 compounds, about 330 (14%) showed activity. Only a sample is shown. A number with no mark means an inactive call.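 The calls were made as follows: active = median modified Z-score above 1.96; inactive = 1.96 or below.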

In this assay the test system is HepG2 Srxn1-GFP reporter cells (+30 nM CDDO-Me). The assay can be described thus: Srxn1-GFP intensity median modified Z-score relative to plate median; higher = stronger NRF2 / oxidative stress reporter activation, active = hit call of the paper. The settings on record: 10 µM; exposure time: 24h. Summed up:
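The per-plate modified Z-score of GFP intensity, taken as a median across replicates, is what each value represents. Three replicate plates of HepG2 Srxn1-GFP BAC reporter cells were exposed for 24 h to an NRF2 activator at 30 nM combined with compound at 10 μM (≤0.1% DMSO). Cytoplasmic GFP per cell was read from confocal images, excluding any with under 100 cells, and scaling used 1.4826 × median absolute deviation.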
In the case of `C[C@]12CCC(=O)CC1=CCC1C2[C@@H](O)C[C@@]2(C)C1CC[C@]2(O)C(=O)CO` (stereo not given in full) [euspeclibcmpd5], the “Srxn1-GFP intensity median modified Z-score” value is -0.578.

As for `Cc1cc(C)[nH]c(=NS(=O)(=O)c2ccc(N)cc2)n1` [euspeclibcmpd276], the “Srxn1-GFP intensity median modified Z-score” value was -0.664.

`CN[C@@H]1C(O)[C@@H](O[C@@H]2[C@@H](O)[C@H](O[C@H]3OC(CN)=CC[C@H]3N)[C@@H](N)C[C@H]2N)OC[C@]1(C)O` (stereo not given in full) [euspeclibcmpd452]: the “Srxn1-GFP intensity median modified Z-score” value was -0.626.

In the case of `O=c1c(-c2ccc(O)cc2)coc2c(C3O[C@H](CO)[C@@H](O)[C@H](O)[C@H]3O)c(O)ccc12` (stereo partly drawn) [euspeclibcmpd1715], the “Srxn1-GFP intensity median modified Z-score” value was -0.564.

In the case of `CN[C@@H]1[C@H](O)[C@H](NC)[C@H]2O[C@@]3(O)C(=O)C[C@@H](C)O[C@H]3O[C@@H]2[C@H]1O` [euspeclibcmpd268], the “Srxn1-GFP intensity median modified Z-score” value was -0.125.

Take `NC[C@H]1O[C@H](OC2[C@@H](N)C[C@@H](N)[C@H](O[C@H]3O[C@H](CO)[C@@H](O)[C@H](N)[C@H]3O)[C@H]2O)[C@H](O)[C@@H](O)[C@@H]1O` (stereo not given in full) [euspeclibcmpd168]: the “Srxn1-GFP intensity median modified Z-score” value was -0.199.

Turning to `N[C@@H]1[C@@H](O)[C@H](O)[C@@H](CO)O[C@H]1O` [euspeclibcmpd140], the “Srxn1-GFP intensity median modified Z-score” value was 0.0216.

As for `CC1(C)C2CCC1(CS(=O)(=O)O)C(=O)C2=Cc1ccc(C=C2C(=O)C3(CS(=O)(=O)O)CCC2C3(C)C)cc1` [euspeclibcmpd1829], the “Srxn1-GFP intensity median modified Z-score” value was 1.49.

Turning to `CC(C)(C)CC(C)(C)c1ccc(OCCOCC[N+](C)(C)Cc2ccccc2)cc1` [euspeclibcmpd33], the “Srxn1-GFP intensity median modified Z-score” value is 9.81 (active).

With `Cn1c(O)cc(-c2ccccc2)c1O` [euspeclibcmpd796], the “Srxn1-GFP intensity median modified Z-score” value was -0.502.

With `CC1(C)SC2C(NC(=O)C(N)c3ccc(O)cc3)C(=O)N2[C@H]1C(=O)O` (stereo not given in full) [euspeclibcmpd23], the “Srxn1-GFP intensity median modified Z-score” value is -0.305.

In the case of `Cc1cc(O)c2c(c1)C(=O)c1cccc(O)c1C2=O` [euspeclibcmpd1712], the “Srxn1-GFP intensity median modified Z-score” value was 4.5 (active).

In the case of `C#C[C@]1(O)CCC2C3CCc4cc(OC)ccc4C3CC[C@@]21C` (stereo not given in full) [euspeclibcmpd184], the “Srxn1-GFP intensity median modified Z-score” value was 0.203.

On to `CC1CC[C@@]2(OC1)O[C@H]1CC3C4CC[C@@H]5C[C@@H](O)CC[C@]5(C)C4CC[C@]3(C)[C@H]1[C@@H]2C` (stereo not given in full) [euspeclibcmpd2070], for which the “Srxn1-GFP intensity median modified Z-score” value was -0.402.

With `CCCC(C(N)=O)c1ccccc1` (stereo not given), the “Srxn1-GFP intensity median modified Z-score” value is 1.53.

The record behind these values is the supplement of paper PMC10498489.
